# Reference: the supplement of paper PMC11417369
# Whole data set: some 25,000 sequences, median “ln(normalized median fluorescence intensity)” near 7.1, cut for the highest 2% near 10. This is one part of a sample in which the highest values are shown more often than they occur.
# Tested on: PfSIP2 AP2 domain 1 (GST-tagged)
# Experiment: gcPBM binding intensity (ln(normalized median fluorescence intensity)); higher = stronger DNA binding
# Summary of the method: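 For binding intensity, the highest Masliner-normalised natural-log median intensity across replicate spots of either probe orientation was taken. Protein bound to the array was stained with Alexa488 anti-GST antibody and scanned at 488 nm. The protein, GST-tagged P. falciparum DNA-binding domains from E. coli at about 25 μg on average, had been applied for 1 h to an Agilent 4 × 180k array of primer-extended double-stranded 36-bp intergenic genomic probes and negative controls.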
row,Sequence,gcPBM binding intensity (ln)
1,ATTAAAGAGAGACATCAACACACATACGTATGTATA [CACACA_site8393],6.94
2,GAAAGAAGCATAAATGTACACACATATTTATATATT [CACACA_site8368],7.04
3,ATACATATAGGATGCACACATAATTCAAATACAATA [CACACA_site651],7.73
4,TCTTTAAAAAAAAAAAAAAAAAATTCCAAATAAATA [TGCATGCA_negctrl_site538],6.72
5,TGTAGTCTGGAGAAAAGTACACAGTATCTGGTAGCT [XGTACX_site2012],6.95
6,ATATATAATAATTGTAGTACAATTAATAAATAAAAT [XGTACX_site3840],7.08
7,AGAAAAATTCTAAGAACATGCAAAAAAATAAAAAAA [TGCATGCA_site293],6.84
8,GAAAATAAAATAAATGCATGTAAATTTAATGTAATG [TGCATGCA_site996],6.87
9,TATATATGGGTAACCTTTTTTTTTTTTTTTCGAACA [CACACA_negctrl_site1303],6.8
10,CTCATAGTTGGGTGCACACAAAAAATTAAAAAAATA [CACACA_site3032],12.3
11,TATGTACAGACATATACACACCTCTATAATCTATAT [CACACA_site6482],7.09
12,TACGTTATATACAACTGTACTTGGATAATTATTAAC [XGTACX_site5614],7.13
13,ATATATATTATGTGTGTGCACTTTTGTTATTATTAT,10.4
14,TTGGGTGCATATATTTGTACACATTATTTCTATTTT [XGTACX_site3688],12
15,ACGTTAGGCTTATTTGCACACTTGTATTAAAATTTT [CACACA_site4854],7.27
16,AATATCATTATATAAGTGCATTTTTTAAAAGATAAA [GTGCAC_site9479],9.12
17,TATATTATATATATACTGCACTGTTTTACAAAATTA,8.44
18,ATAGTTTAATTTATATGTACATATAATATTGATTTG [XGTACX_site7520],7.29
19,TAAATATAGGGTAATAGTACATAATTATATTCTTTT [XGTACX_site3883],6.76
20,TGTGTATATATGCTGGTGCAACTTTAAAAAATAATC,10.1
21,TTATATAATCCTTTCAAACACACAAAATATAATTAA [CACACA_site1830],6.91
22,TAAATATATTTATATTGTACATTTATGTTGATACCA [XGTACX_site228],6.88
23,AAAAAAAAAAAAAGTGCACACGATTTAAGGCCTATA [CACACA_site2823],10.9

row,Sequence,gcPBM binding intensity (ln)
1,TGAATATTCATATGCACACAAATTAATATACATAAT [CACACA_site442],7.03
2,ATGCAAAATAAAGAAGCACACAAAAATGAAATATAT [CACACA_site9217],7.2
3,TGTTATTAAAATATAGTGCATAATTAACCATTATAA [GTGCAC_site9594],8.63
4,TGCTTATATATACGTGCACACATATATATAAGATAT [CACACA_site8516],9.74
5,CATATAAAAATGTGCACACACACACCCATATATATT [CACACA_site1526],9.06
6,TGTATTAAAAATTTGGTGCAACTTTTACATAATAAT,10.5
7,ATAATTAAAAATAATATATATATAATATGATATTAT [GTGCAC_negctrl_site194],6.94
8,AAAAAAAATTATGAAGTGCATTAGTGAATTTGATTG,9.16
9,TTGATTACACTGAAGTGTACATATATATATATATAT [XGTACX_site3532],9.07
10,CATTTGCACACGCACACACACATAAAAAGAAAAATA [CACACA_site6297],7.71
11,AAATGTTGAAAAATATGTACATATTATATATATTAT [XGTACX_site1165],7.1
12,CATACAATAAATATGGTGCATTTTATGTAACCGTTT [GTGCAC_site9420],10.4
13,GATTCATCTAAACACCGTACATATTATATATATATA [XGTACX_site6030],9.22
14,TATATAATAAGATATGCATGCACATGTAAAATGAAT [TGCATGCA_site499],8.94
15,ATATATATATATATTGTGCACAAAAAAAAATAAGCA,9.29
16,ATAATAAAAATAAGAGAATAAAAATGCAATTTAATG [CACACA_negctrl_site878],6.81
17,TTTTATTTTCGATGATGTACATTAAATTATACAGTA [XGTACX_site6053],7.01
18,TATATGTTTACTTAATGTACTTACATTTTTATAACA [XGTACX_site1100],6.91
19,ATATAAAATCAACAAAAAAAAAAAATATATATATAT [XGTACX_negctrl_site251],9.03
20,CCGTTGAACATATATGCACACACATAAAATAAAAAA [CACACA_site8761],7.65
21,TTATATGCATAAAAAGGTACACATATATAAATAAAT [XGTACX_site6894],7.12
22,GAAATTATGTAAAAAAGTACTAACATACATATATAT [XGTACX_site1794],7.18
23,ATATTTTATATAATAGTGCAAATAATATTAAATAAT,8.4

row,Sequence,gcPBM binding intensity (ln)
1,ATATACACCTGAGAGGTGCATATATATAAAATTTAC,11.2
2,CTTAATTTAATGAAATGTACATATAAAAATATTATA [XGTACX_site3303],7.11
3,TCATTTTATTATTCTACACACTTATCTATAATTATA [CACACA_site34],7.2
4,ATTTTTTTTTTTTTATGTACATATTAAAAAAAATAT [XGTACX_site1829],7.01
5,TAAATATATATATGTGTGCACTTCTTCATTTTAATA [GTGCAC_site9537],9.97
6,CACCAATTCATATGCACACACATCTGCATATTATAT [CACACA_site1773],7.43
7,TTGCACTCGTAAAAAGCACACATATAAAAACATTTA [CACACA_site7997],8.15
8,TTATTTATTTATATAGTGCAATAAACACATAAATAG,8
9,AAAATTAAAAAAATAAATACATTATATAATTAAAAA [CACACA_negctrl_site1426],6.77
10,CACACAGGTAAAAAGGTGCAGTTGAAATATTCCTCA [GTGCAC_site9730],11.1
11,TATATATATATATTCACACATAAATATATGCACCCA [CACACA_site4263],11.6
12,CCTTTCACATATAATACATGCATTATTATATATGAA [TGCATGCA_site287],7.51
13,AATAAGTAACAAAATACACACATATAGGTAATTATA [CACACA_site6949],6.83
14,AAAAAAACATAACAAAATGAAACAAAACAAAAAGAA [GTGCAC_negctrl_site577],7.28
15,ATATCAAATTCTGAAACACACAAAATTACACCTCTA [CACACA_site169],7.06
16,TATCAATGGAAAATATATATTTGTATATATGTAATA [XGTACX_negctrl_site257],7.04
17,TTTTGTCAACATTTTTATATTAGGTCTTGAACGATT [GTGCAC_negctrl_site72],6.9
18,AACTTTTTACAAACAGGTACGCATATATATATATAT [XGTACX_site5081],8.9
19,ATATCGTGTGCATTAACACACATTTATTTGAATAAA [CACACA_site7162],7.65
20,ATGTATGCAAAAATGGTGCATATTAAATGTATAACA [GTGCAC_site9722],11.1
21,AAATATTTTTAGAGTGCATGTAATAAAAATATAATG [TGCATGCA_site19],10.1
22,GGACATTTTTATAAGGTGCACGGTTTTGATATTACT [GTGCAC_site9892],11.1
23,TATACTTTATATATTTTGTATATATATTTTTTTTAT [TGCATGCA_negctrl_site530],7

row,Sequence,gcPBM binding intensity (ln)
1,TAAGTATATTTCTGCACACAAAAAAAAAAACCAAAA [CACACA_site4056],7.18
2,ATATAAATATAGTGTGCACACACATAATATATATAT [CACACA_site8713],8.66
3,TATATATTTTCTTTTGCACACTGTTTTCCTTTTTTT [CACACA_site2739],7.02
4,ACAAATACAAAAAAAGGTACACACATAATATATTTA [XGTACX_site5515],7.04
5,TTAACAAAATTTCCGTGTACGTAAATAAGAACATAG [XGTACX_site7200],7.25
6,ACATTGCACCCGTGCACACATAGAAAAATAATTCTT [CACACA_site409],12.2
7,TATATAACATATAACACACATACTTAGTATTACATA [CACACA_site3099],7
8,TTTTTTTTTAAGCAAAGGAAATCAAAATAAAAATAT [CACACA_negctrl_site719],7.08
9,ATTTATATGCACCATTGTACGTTTTATAAAGTTTGG [XGTACX_site3755],10.7
10,TTTAATTTATATTTTGTGCACATCTTATTATATATA [GTGCAC_site9630],9.58
11,ATATATTTAAAAAAATGTACAAATCATAAATGCAAG [XGTACX_site4230],7.07
12,CTATAATATTAGTGCACACACAAAAATGTACTAAAC [CACACA_site6442],11.3
13,TATATATTTATTAAATGTACATAACAAAAATGGTAT [XGTACX_site3577],7.41
14,AATACGGCAAACATTAAAAAATATAATAACAATAAA [CACACA_negctrl_site868],6.96
15,TAATATTTATGTTAATGTACAAAAAAACAAAACAAA [XGTACX_site301],7.09
16,AAAATAAAAATAAAAGCACACATAAATATATATATA [CACACA_site8409],8.73
17,AATATAAAAATGCACACACACAAAAAAAAAAAAAAA [CACACA_site6546],7.37
18,TATTTAAAATAATGTGCAAAAGAATAAATAAATAAA [TGCATGCA_negctrl_site194],7.23
19,TTATACCATATTTATAGTACGTACAAATAAATCAAT [XGTACX_site4975],7.3
20,TAACAAAACCTTATATGTACACACATATACATCACA [XGTACX_site6772],7.16
21,TTTATGAAACAGTGCACACATAAAAATATATACATA [CACACA_site2992],11
22,TATGATACATAAATATGTACGTATAATATATATTTA [XGTACX_site7002],6.96
